Consider 20 compounds from PubChem BioAssay (EPA / NIEHS).

The source made the active and inactive calls. Rule for the calls: active = hit-call score of the fitted dose curve at least 0.9, where 1 is the maximum; inconclusive = response in the unintended direction; inactive = score below 0.9.

A short description of the assay: LTEA_HepaRG_LDH_cytotoxicity: Cytotoxicity Assessment in the Life Technologies and Expression Analysis (LTEA) Assay (AID 2283563).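 For AC50: LDH activity released into spent culture medium as a marker of cell death.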 In outline: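 Differentiated HepaRG cells in serum-free induction medium, exposed 48 h in duplicate to 8 half-log concentrations up to 100 uM in 0.5% DMSO. Cytotoxicity from LDH measured in spent medium, fit relative to DMSO.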
In the case of `O=c1n(CC2CO2)c(=O)n(CC2CO2)c(=O)n1CC1CO1` (stereo not given), the result was inactive. The same measure, in the same setting: to `O=C1CCC(N2C(=O)c3ccccc3C2=O)C(=O)N1` (stereo not given) belongs “inactive”. With `Cc1ccc(S(=O)(=O)O)cc1C`, the compound was classed as inactive. The same measure, in the same setting: to `C1N2CN3CN1CN(C2)C3` belongs “inactive”. The same measure, in the same setting: with `COC(=O)c1c(Cl)c(Cl)c(C(=O)OC)c(Cl)c1Cl` the entry was “inactive”. On the same count and under the same terms, to `CN(C)c1ccc(N=NS(=O)(=O)O)cc1` belongs “inactive”; to `CC(C)CC(C)(O)C#CC(C)(O)CC(C)C` (stereo not given), “inactive”; to `O=C1OC(=O)C2C3C=CC(C3)C12` (stereo not given), “inactive”. With `COC(=O)c1ccccc1O`, the call was inactive. For orientation: AC50 means the concentration giving half of the maximal activity seen. Regarding `O=C(CCCCCCCCc1cccnc1)N1CCC(C=C(c2ccccc2)c2ccccc2)CC1`, the AC50 was 36.8 µM (active). Regarding `C[C@](N)(Cc1ccc(O)c(O)c1)C(=O)O`, the result was inactive. For the compound `Cn1cnc([N+](=O)[O-])c1Sc1ncnc2nc[nH]c12`, the compound was called inactive. Turning to `O=C1CCCCCN1`, the result was inactive.

Consider `Oc1ccc2c(c1)-c1ccccc1C2`, for which the compound was classed as inactive. Still for that read-out and setting: to `CC(C)=CCC/C(C)=C\CO` belongs “inactive”. The same measure, in the same setting: to `CCC(C)(C)C(=O)O[C@H]1C[C@@H](C)C=C2C=C[C@H](C)[C@H](CC[C@@H]3C[C@@H](O)CC(=O)O3)[C@H]21` belongs “inactive”; to `Nc1cccc(N)c1`, “inactive”; to `Nc1nc2ncc(CNc3ccc(C(=O)N[C@@H](CCC(=O)O)C(=O)O)cc3)nc2c(=O)[nH]1`, “inactive”. Same read-out and setting: to `Cn1c(=O)c2c(ncn2C)n(C)c1=O` belongs “inactive”; to `O=C(OC[C@H]1O[C@@H](OC(=O)c2cc(O)c(O)c(OC(=O)c3cc(O)c(O)c(O)c3)c2)[C@H](OC(=O)c2cc(O)c(O)c(OC(=O)c3cc(O)c(O)c(O)c3)c2)[C@@H](OC(=O)c2cc(O)c(O)c(OC(=O)c3cc(O)c(O)c(O)c3)c2)[C@@H]1OC(=O)c1cc(O)c(O)c(OC(=O)c2cc(O)c(O)c(O)c2)c1)c1cc(O)c(O)c(OC(=O)c2cc(O)c(O)c(O)c2)c1`, “inactive”.
